Compound activity: PubChem BioAssay, several laboratories
Hits are enriched below; roughly 0.51% of the tested compounds scored in any of these assays.
Tat transport: blocks Tat-dependent protein export in E. coli. inhibition, % at 10 µM. E. coli MC4100 TorA-mCherry Tat export, fluorescence. hit rate 0.036% among 340,000;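 active means mean replicate inhibition at least 50% and at least half of replicates individually reaching 50%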;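 further: exported cargo escapes ClpAP degradation while cytoplasmic cargo is degraded and loses fluorescence; 0% = median of neutral control wells and 100% = median of NaSCN control wells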
AddAB inh: less growth of phage-infected E. coli with AddAB. E. coli expressing H. pylori AddAB, absorbance growth. inhibition, % at 11.9 µM. hit rate 0.29% among 330,000. AID 435030; in the data active means inhibition above about 12%;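 further: 0% = vehicle wells of infected cells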
E coli growth-1: blocks Escherichia coli growth. hit rate 0.21% among 330,000. OD600, 23 h; stronger effect = lower value. OD600 absorbance (no concentration beside the values);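 active means OD600 absorbance below the run mean of sample wells minus 3.6 SD, in any replicate, cut at about 0.56 in these data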
E coli growth-2: bacterial growth inhibition, counter-screen for AddAB inhibitors. inhibition, % at 11.9 µM. hit rate 0.27% among 330,000. E. coli V3065 growth, OD600 absorbance, 18 h;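 active means inhibition above the campaign's mean inhibition across all tested compounds plus 3 SD, cut at about 9.9% in these data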;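 further: uninfected addAB+ strain grown without phage in ampicillin broth; 0% = DMSO wells and 100% = ciprofloxacin 0.95 µg/ml wells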
phage Ecoli inh: E. coli growth loss with phage present; hit rate 0.26% among 360,000; AID 651602; growth absorbance; inhibition, % at 11.9 µM; in the data active means inhibition above about 11%
AddAB confirm: confirmation screen: growth loss of phage-infected E. coli expressing H. pylori AddAB; E. coli V3065 expressing H. pylori AddAB, T4 phage, OD; T4 phage with gene 2 nonsense mutations; hit rate 64% among 880; shares compounds with AddAB inh; inhibition, % at 11.9 µM;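 active means mean inhibition above a set limit taken from the earlier primary screen, cut at about 13% in these data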;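 further: higher means less bacterial growth since AddAB block lets phage replicate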
RecBCD counter: AddAB counter-screen: growth loss of RecBCD+ E. coli infected with mutant T4 phage. shares compounds with AddAB inh. inhibition, % at 11.9 µM. E. coli V66 + mutant T4 phage, OD growth. hit rate 73% among 880;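 active means mean inhibition above the mean of solvent-only control wells plus 3 SD, cut at about 4% in these data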;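 further: optical density read after an 18 h incubation at 37 °C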
bact viab count: reduces bacterial viability, AddAB inhibitor counter-screen | shares compounds with AddAB inh | absorbance (AddAB counterscreen) | hit rate 35% among 880 | inhibition, % at 11.9 µM; in the data active means inhibition above about 25%
RecBCD conf: confirmation: growth loss of phage-infected RecBCD+ E. coli (RecBCD inhibitor screen); shares compounds with phage Ecoli inh; E. coli V66 + T4 2- phage, growth OD; inhibition, % at 11.9 µM; hit rate 45% among 890; AID 651982;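 active means mean inhibition over triplicates exceeding the hit threshold derived in the original primary screen, cut at about 11% in these data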
Ecoli viability: counter-screen for RecBCD inhibitors: inhibitors of bacterial viability | shares compounds with phage Ecoli inh | E. coli viability, absorbance (OD) growth | inhibition, % at 11.9 µM | hit rate 29% among 890; in the data active means inhibition above about 20%;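 further: E. coli strain V66 grown with compound alone and no phage infection; 0% = bacteria with DMSO vehicle only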
AddAB phage OD: growth loss of phage-infected AddAB E. coli, RecBCD counter-screen; shares compounds with phage Ecoli inh; E. coli expressing H. pylori AddAB + T4 phage, OD growth; gene 2 mutant T4, recBCD-deleted host; inhibition, % at 11.9 µM; hit rate 45% among 890;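 active means mean inhibition above the solvent-only control wells' mean plus 3 SD, cut at about 22% in these data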;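 further: higher means less bacterial growth from phage killing when AddAB is blocked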
* marks the source's active call; other numbers are inactive results; / = no result given.

SMILES	Tat transport	AddAB inh	E coli growth-1	E coli growth-2	phage Ecoli inh	AddAB confirm	RecBCD counter	bact viab count	others
c1ccc(-c2nnc(-c3ccccn3)nc2NC2CCCCC2)cc1	-10	16*	0.41*	18*	14*	20*	15*	14	RecBCD conf=6;Ecoli viability=6;AddAB phage OD=18
CCN1/C(=C/C=C/C=C/C=C/c2sc3ccccc3[n+]2CC)Sc2ccccc21	-9	-1	0.85	-2	2	/	/	/
CCc1cc(OCCN(C)C)ccc1Cl	-2	-1	0.71	1	-4	/	/	/
O=c1c(O)c(-c2cccs2)oc2ccccc12	3	23*	0.68	25*	12*	9	11*	4	RecBCD conf=5;Ecoli viability=8;AddAB phage OD=12
NCCCCC1CN=C(N)N1CCCCC1CCCCC1 (stereo not given)	/	/	0.68	/	/	/	/	/
CSc1nc(N)nc2c1ncn2CC(=O)NCC(c1ccccc1)c1ccccc1	4	1	0.7	-2	2	/	/	/
Cc1[nH]c(N=Nc2ccccc2)nc1N=Nc1ccccc1	-3	14*	/	16*	12*	10	8.2*	16	RecBCD conf=3;Ecoli viability=4;AddAB phage OD=20
COc1ccccc1/C=C/C=NNC(=O)CCn1nnc2ccccc21	/	/	0.63	/	/	/	/	/
O=C(C=Cc1cccs1)NCc1cccnc1	/	/	0.68	/	/	/	/	/
CCN(CC)C(=O)C(=O)NN=Cc1ccc(F)cc1	/	/	0.66	/	/	/	/	/
COc1ccccc1-n1c(=O)oc2ccc(Cl)cc2c1=O	9	12*	0.65	6	12*	3	10*	2	RecBCD conf=9;Ecoli viability=12;AddAB phage OD=10
COc1cccc(N2C(CC(=O)O)c3ccccc3S2(=O)=O)c1 (stereo not given)	/	/	0.67	/	/	/	/	/
O=C(O)c1cn(C2CC2)c2cc(N3CCN(S(=O)(=O)c4ccc5c(c4)OCCO5)CC3)c(F)cc2c1=O	12	99*	0.082*	97*	93*	98*	98*	101*	RecBCD conf=102*;Ecoli viability=102*;AddAB phage OD=103*
CCn1cc(C(=O)NCC(C)C)c(=O)c2cc(F)c(N3CCN(C)CC3)cc21	/	99*	0.075*	100*	87*	100*	100*	101*	RecBCD conf=90*;Ecoli viability=101*;AddAB phage OD=102*
CN[C@@H]1[C@H](O)[C@H](NC)[C@H]2O[C@@]3(O)C(=O)C[C@@H](C)O[C@H]3O[C@@H]2[C@H]1O	119*	35*	0.51*	34*	52*	78*	47*	57*	RecBCD conf=58*;Ecoli viability=35*;AddAB phage OD=75*
CCOC(=O)c1cn(CC)c2cc(N3CCN(C)CC3)c(F)cc2c1=O	2	99*	0.068*	97*	27*	102*	19*	100*	RecBCD conf=11*;Ecoli viability=12;AddAB phage OD=89*
COc1ccc(-c2cc(C(=O)NN=C(C)c3cccnc3)c3ccccc3n2)cc1	/	/	0.7	/	/	/	/	/
Cc1ccccc1OCC(=O)NCC(=O)NN=Cc1cccc([N+](=O)[O-])c1	/	/	0.68	/	/	/	/	/
CCOc1ccc(NC(=O)Nc2cc(OCC(F)(F)F)cc(OCC(F)(F)F)c2)cc1	7	2	0.7	-1	2	/	/	/
CC(=O)NC(c1ccccc1)c1cc(Cl)c2cccnc2c1O (stereo not given)	23	17*	0.63	18*	13*	11	15*	4	RecBCD conf=5;Ecoli viability=9;AddAB phage OD=10
O=c1[nH]cnc2c1ncn2[C@H]1CC[C@@H](CO)O1	8	97*	/	98*	101*	98*	96*	98*	RecBCD conf=98*;Ecoli viability=100*;AddAB phage OD=99*
COc1ccc(N(CC(=O)Nc2cccc(C)c2C)S(=O)(=O)c2c(C)n[nH]c2C)cc1	3	5	0.72	2	3	/	/	/
CN1CCc2c(sc(NC(=O)c3ccc([N+](=O)[O-])o3)c2C(N)=O)C1	56*	99*	/	99*	80*	102*	82*	102*	RecBCD conf=69*;Ecoli viability=89*;AddAB phage OD=103*
O=[N+]([O-])c1ccc(-c2cnc(NO)nc2)cc1	-3	33*	0.59	31*	31*	42*	30*	40*	RecBCD conf=31*;Ecoli viability=36*;AddAB phage OD=45*
CCCCCC(CC(=O)NO)C(=O)NC(C(=O)N1CCCC1CO)C(C)C (stereo not given)	31	22*	0.47	22*	25*	19*	24*	15	RecBCD conf=18*;Ecoli viability=19;AddAB phage OD=21
SMILES	Tat transport	AddAB inh	E coli growth-1	E coli growth-2	phage Ecoli inh	AddAB confirm	RecBCD counter	bact viab count	others
O=C(N/N=C\c1ccc(F)cc1)c1ccc(F)cc1	1	-1	/	-3	5	/	/	/
COc1ccc(-c2cc(C(=O)NN=Cc3ccc(OC)c(COCC(F)(F)C(F)F)c3)c3ccccc3n2)c(OC)c1	/	/	0.68	/	/	/	/	/
Clc1cc(C=NNC2=NCCN2)cc(Cl)n1	/	/	0.63	/	/	/	/	/
CC(NC(=O)c1nc[nH]c1C(=O)NC(CCCCNC(=O)OC(C)(C)C)C(=O)OC(C)(C)C)C(=O)OCc1ccccc1 (stereo not given)	/	/	0.73	/	/	/	/	/
CCCC(=O)NC(c1ccccc1)c1ccc2cccnc2c1O (stereo not given)	4	24*	/	32*	20*	26*	25*	21	RecBCD conf=18*;Ecoli viability=24*;AddAB phage OD=29*
CCC(=O)NC(c1cc(Cl)c2cccnc2c1O)C(C)C (stereo not given)	-3	15*	0.66	17*	18*	4	12*	5	RecBCD conf=5;Ecoli viability=8;AddAB phage OD=13
O=C(Cn1c(CO)nc2ccccc21)Nc1ccc2c(c1)OCCCO2	-5	12*	0.69	14*	12*	9	12*	10	RecBCD conf=5;Ecoli viability=8;AddAB phage OD=4
Cc1ccc(NCCN(C)C)c2c(=O)c3cc(O)ccc3sc12	-9	/	/	/	1	/	/	/
CCn1cc(C(=O)O)c(=O)c2cc(F)c(N3CCN(C(=O)Nc4ccccc4)CC3)cc21	24	101*	0.051*	101*	97*	103*	102*	102*	RecBCD conf=100*;Ecoli viability=102*;AddAB phage OD=99*
COc1ccc(OC)c(-c2c3cc(O)c(=O)cc-3oc3cc(O)c(O)cc23)c1	20	14*	/	4	/	7	3	2
Nc1nc(Cl)nc2c1ncn2[C@@H]1O[C@H](CO)[C@@H](O)[C@H]1O	5	-2	/	0	5	/	/	/
COc1c(N2CCN(C(=S)NCc3ccccc3)C(C)C2)c(F)cc2c(=O)c(C(=O)O)cn(C3CC3)c12 (stereo not given)	33	102*	0.079*	104*	97*	101*	99*	101*	RecBCD conf=103*;Ecoli viability=104*;AddAB phage OD=105*
CN1CCN(c2c(F)cc3c(=O)c(C(=O)O)cn4c3c2OCN4C)CC1	138*	99*	0.07*	99*	99*	101*	100*	101*	RecBCD conf=102*;Ecoli viability=102*;AddAB phage OD=103*
C[C@H]1c2cccc(O)c2C(O)=C2C(=O)[C@]3(O)C(O)=C(C(N)=O)C(=O)[C@@H](N(C)C)C3[C@@H](O)C21 (stereo not given in full)	146*	99*	/	100*	101*	99*	98*	100*
